KDM5B inh – Primary screen for KDM5B Histone Demethylases FDH-coupled qHTS | KDM5B demethylase, FDH-coupled NADH fluorescence (FDH is formaldehyde dehydrogenase) | Potency, µM (doses to about 57.7 µM), usual class: inhibitors | 220,000 tested, 2.6% active; active = well fitted inhibition curve with a large enough effect; note: 0% is about no effect; nearly all actives have a fitted effect of over 70% in size
Target sequence (Q9UGL1 whole entry, looked up): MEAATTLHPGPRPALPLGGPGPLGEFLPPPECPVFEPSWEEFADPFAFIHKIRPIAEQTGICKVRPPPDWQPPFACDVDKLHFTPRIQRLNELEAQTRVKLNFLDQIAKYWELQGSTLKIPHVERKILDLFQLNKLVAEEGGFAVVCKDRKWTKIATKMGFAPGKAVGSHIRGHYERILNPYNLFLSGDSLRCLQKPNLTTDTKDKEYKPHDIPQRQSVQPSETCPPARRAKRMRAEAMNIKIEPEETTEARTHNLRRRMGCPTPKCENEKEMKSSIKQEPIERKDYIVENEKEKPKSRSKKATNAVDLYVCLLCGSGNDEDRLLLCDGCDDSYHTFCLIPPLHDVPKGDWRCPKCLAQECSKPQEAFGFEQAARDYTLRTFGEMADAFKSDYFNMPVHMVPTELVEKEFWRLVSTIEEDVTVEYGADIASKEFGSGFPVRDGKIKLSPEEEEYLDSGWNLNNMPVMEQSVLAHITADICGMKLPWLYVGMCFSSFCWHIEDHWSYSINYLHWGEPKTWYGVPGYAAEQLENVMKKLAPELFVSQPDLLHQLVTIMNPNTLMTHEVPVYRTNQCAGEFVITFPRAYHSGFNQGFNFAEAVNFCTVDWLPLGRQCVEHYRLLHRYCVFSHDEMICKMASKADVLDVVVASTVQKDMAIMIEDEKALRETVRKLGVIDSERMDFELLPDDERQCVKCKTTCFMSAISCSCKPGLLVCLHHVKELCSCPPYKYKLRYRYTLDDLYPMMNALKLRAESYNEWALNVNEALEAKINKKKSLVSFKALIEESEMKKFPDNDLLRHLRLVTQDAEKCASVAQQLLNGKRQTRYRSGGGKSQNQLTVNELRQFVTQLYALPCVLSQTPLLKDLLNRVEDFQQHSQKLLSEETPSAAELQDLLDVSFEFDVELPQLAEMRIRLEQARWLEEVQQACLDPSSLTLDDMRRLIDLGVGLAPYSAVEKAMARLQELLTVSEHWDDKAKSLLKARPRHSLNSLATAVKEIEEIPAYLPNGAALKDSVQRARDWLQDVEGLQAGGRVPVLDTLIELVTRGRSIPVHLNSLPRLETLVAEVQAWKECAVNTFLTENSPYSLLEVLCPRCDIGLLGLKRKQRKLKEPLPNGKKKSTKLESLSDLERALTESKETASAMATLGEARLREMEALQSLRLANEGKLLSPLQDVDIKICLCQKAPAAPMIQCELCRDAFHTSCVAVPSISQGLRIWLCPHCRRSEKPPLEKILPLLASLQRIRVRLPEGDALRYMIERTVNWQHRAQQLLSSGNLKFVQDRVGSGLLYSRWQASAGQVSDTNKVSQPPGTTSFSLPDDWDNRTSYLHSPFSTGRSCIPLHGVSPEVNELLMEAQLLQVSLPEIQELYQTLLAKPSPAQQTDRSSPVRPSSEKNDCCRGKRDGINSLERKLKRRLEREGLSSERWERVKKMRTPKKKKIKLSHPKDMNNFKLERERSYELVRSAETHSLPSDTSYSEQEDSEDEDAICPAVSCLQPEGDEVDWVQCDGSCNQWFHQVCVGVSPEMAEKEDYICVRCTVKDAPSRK
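Coupled FDH/NAD⁺ fluorescence readout. KDM5BΔAP 200 nM final; compound titration, 10 min RT preincubation; substrate mix 12.5 µM H3K4me3, 25 µM 2-OG, 50 µM Fe(II), 100 µM ascorbate, 0.25 mM NAD⁺, 0.25 U/mL FDH; ΔRFU over 30 min.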
An asterisk follows results filed as active; i = inactive. Shown is part of a subset that was picked to be rich in hits. Potency is the fitted concentration of half-maximal effect.

SMILES	KDM5B inh
COC1C(=O)N(C2CCN(S(=O)(=O)Cc3ccccc3F)CC2)C12CCOCC2 (stereo not drawn)	i
Cc1cn2nc(C(=O)NCc3ccc4c(c3)OCO4)cc2c(N2CCCC2)n1	25µM*
COc1ccc(C2C3=C(CC(C)(C)CC3=O)Nc3ccccc3N2C(=O)C(C)C)c(OC)c1 (stereo not drawn)	i
O=C(CCC[C@H]1NC[C@@H]2C[C@H]1CN(Cc1ccccc1)C2)N1CCN(C2CCCC2)CC1	i
COc1cccc(-c2nc(CS(=O)(=O)CC(=O)Nc3ccc(F)cc3F)c(C)o2)c1	i
COCCc1noc(-c2nnn3c2COC(c2ccc(F)cc2)C3)n1 (stereo not drawn)	i
CC1(C)CN(Cc2cc(C#N)ccc2F)CCO1	i
O=C(NCc1nnc2cc(-c3nc(C4CC4)no3)ccn12)C1CCC1	25µM*
CN1CCC([C@@H]2CN(C(=O)c3ccc4cc[nH]c4c3)C[C@H]2C(N)=O)CC1	20µM*
COc1ccccc1CN(Cc1ccco1)c1cnc(S(C)(=O)=O)nc1C(=O)Nc1ccccc1	i
Cc1nc2nc(SCC(=O)c3ccc4ccccc4c3)[nH]c2cc1Br	i
COCCN(C)C(=O)c1ccc2c(c1)NC(C)(COc1ccc3[nH]ccc3c1)CO2 (stereo not drawn)	i
CC(C)c1noc(-c2cccn3c(CNC(=O)c4ccc(F)cc4Cl)nnc23)n1	25µM*
O=C(c1ccc(Cl)s1)N1CCC2(CC1)CN(c1ccncn1)CC2CO (stereo not drawn)	i
COc1ccc(C2Cn3cnc(-c4nc(-c5ccc(OC)c(OC)c5)no4)c3CO2)cc1 (stereo not drawn)	i
Cc1ccccc1NC(=O)N1CCC(CCNC(=O)C2CC2)CC1	i
FC1(F)C[C@@H](c2nnc(C3CC3)o2)N(C2CCSCC2)C1	i
CCN(CC)C(=O)N1CC(Oc2ccccc2-c2nc(-c3cnccn3)no2)C1	i
Cc1c(C(=O)NCc2ccc(Cl)cc2)sc2nc3n(c(=O)c12)CCCC3	i
COCCN1CC2(CCCN(C(=O)CNC(N)=O)C2)CCC1=O (stereo not drawn)	i
CCC(C)C(=O)Nc1c(C(=O)OC)n(CC2CCCO2)c2ncc(NC(C)CCO)cc12 (stereo not drawn)	6.3µM*
CCOC(=O)c1[nH]c(C)c(CCC(=O)N2CCN(c3cccc(OC)c3)CC2)c1C	i
COCCc1noc([C@@H]2CN(CC(C)C)C[C@H]2CO)n1	i
COc1ccc(C(=O)N2CCc3nc(C4CC4)nc(-c4ccc(OC)cc4)c3C2)cc1	i
Cc1nc(C)c(C(=O)N2CC[C@H](CO)[C@H](NC(=O)C3CC3)C2)s1	i
SMILES	KDM5B inh
COc1ccccc1-c1cnc(Nc2ccc3c(c2)OCCO3)c2c1CCO2	35µM*
CCO[C@H]1CN(C(=O)CN(c2cccc(C)c2)S(C)(=O)=O)C[C@@H]1O	i
COc1ccc(NC(=O)N2CC[C@@H](CC(=O)O)[C@@H](CC3=NCCc4cc(OC)c(OC)cc43)C2)cc1	35µM*
Cc1ccc(CN(C)C(=O)c2ccc3ncsc3c2)o1	i
CCCOCCNC(=O)c1c(C)noc1-c1ccc(C(C)(C)C)cc1	i
CNc1ccc(-c2noc([C@@H]3CCCN3Cc3cnc4ccccc4c3)n2)cn1	i
COc1ccc(CN2C[C@H]3CN(C(=O)NCc4ccccc4)CCN3C2=O)cc1	i
O=C(Cn1c(=O)oc2ccccc21)NCC1Cn2cccc2C(=O)N1Cc1cccnc1 (stereo not drawn)	i
CC(N)C1CC1 (stereo not drawn)	i
O=C1CCN(C(=O)COc2ccc(Cl)cc2Cl)c2ccccc2N1	i
O=C(c1cccc(F)c1)N1CCCC(n2cc(-c3nc(C4CC4)no3)nn2)C1 (stereo not drawn)	i
O=C(CCc1ncc(-c2ccc(F)cc2F)o1)NCc1ccc2c(c1)OCO2	i
CC(c1ccc(F)cc1)N(C)C(=O)c1ccc(S(=O)(=O)N(C)C)cc1 (stereo not drawn)	i
CN(Cc1cccnc1)C(=O)c1n[nH]c2c1CN(Cc1cccnc1)CC2	25µM*
COc1ccc(CN2Cc3[nH]nc(-c4ccccc4OC)c3CC2=O)cc1	i
C=CCOC(=O)Nc1nc2c(s1)C[C@@H]1[C@](C)(CO)[C@H](O)CC[C@@]1(C)[C@@H]2CC(=O)NCCN1CCOCC1	i
CCn1cc(S(=O)(=O)N2CC(Oc3ccccc3-c3noc(C)n3)C2)cn1	i
COc1cc(F)ccc1C1=NN(C(C)=O)C(c2ccc3nccnc3c2)C1 (stereo not drawn)	i
Cc1ccc(CNC(=O)c2sc3ncnc(N(C)C4CCCCC4)c3c2C)cc1	i
Cc1nc(-c2cccs2)c(CC(=O)NC(C)c2cccc3ccccc23)s1 (stereo not drawn)	i
Cc1c(CC(=O)NCc2ccc(F)cc2)c(=O)oc2cc(O)ccc12	i
COCCNC(=O)c1noc(-c2ccc[nH]c2=O)n1	28µM*
O=C(O)CCC1CCCN(S(=O)(=O)c2cccc(F)c2)C1 (stereo not drawn)	i
O=C(C1CC1)N1CCC(c2nn(-c3ccccc3)c(=O)[nH]2)CC1	i
O=C(C1CC=CCC1)N1CCCC(C(F)(F)F)C1 (stereo not drawn)	i
SMILES	KDM5B inh
CC(C)OC(=O)N1CCC(COc2ccc3c(cnn3CCC(=O)O)c2)CC1	i
COC1CCC12CCN(C(=O)Cc1cccc(F)c1)CC2 (stereo not drawn)	i
O=C(Nc1cccc2ccccc12)O[C@@H]1CO[C@H]2[C@@H]1OC[C@@H]2NC(=O)N1CCOCC1	i
COc1ccc(N2Cc3c(ncnc3N3CCOCC3)N(C)CC2=O)cc1	i
COc1ccc(Cl)cc1N1CC(c2nc3ccccc3n2CC(=O)N(C(C)C)C(C)C)CC1=O (stereo not drawn)	i
COCCN1C(=O)CS(=O)(=O)C12CCN(C(=O)c1sccc1C)CC2	i
CC(C)(C)OC(=O)N1CCC(NC(=O)c2nc(-c3ccccc3)c3ccccn23)CC1	79µM*
CNc1nc2c(c(C(=O)N3CCCC3)n1)CN(C(=O)Cn1nccc1C)CC2	22µM*
O=C(Nc1cccc(Cl)c1)c1cc(-c2cccc(O)c2)on1	i
O=C(NCc1ccc(F)cc1Cl)c1noc(-c2ccc3c(c2)OCO3)n1	32µM*
O=C(O)c1ccc(CN2C[C@@H](F)[C@@H](OCc3nc4ccc(C(F)(F)F)cc4[nH]3)C2)cc1	i
CCOc1ccc(OCC)c(NC(=O)c2nc3ccccc3nc2N2CCOCC2)c1	i
C=CCN(CC=C)C(=O)CSc1nnc(-c2c[nH]c3ccccc23)o1	i
CC(C)Cc1cc(C[C@@H]2C[C@H](NC(=O)C(C)(C)C)C2(C)C)no1	i
Cc1ccc(-n2nc(C)c([C@H]3C=C[C@@H](O)C3)c2C)cc1Cl	i
COc1cc(-c2onc(C)c2C(=O)NCCc2cccs2)cc(OC)c1OC	22µM*
CCOC(=O)c1ccc(OCc2ccccc2C#N)cc1	i
O=S(=O)(c1cccnc1)N1CCCCC1CCN1CCOCC1 (stereo not drawn)	i
CCn1c(CO)nnc1C1CC(NC(=O)c2cnc3sccn3c2=O)C1 (stereo not drawn)	28µM*
O=C(NCCN1CCOCC1)c1ccc2nc(-c3ccccc3)cn2c1	28µM*
COc1nc2c(cc1CNC(=O)c1cccnc1C)C(=O)N(C1CCCC1)C2	i
COC(=O)[C@@H]1Cc2c([nH]c3ccccc23)[C@H]2C[C@@H](NCCc3cnc[nH]3)C[C@@H](c3cccc(Cl)c3)N21	i
CCc1nc2c(=O)n(CC(=O)NCc3ccc(Br)cc3)nc(C)c2s1	i
CC(CNC(=O)c1ccco1)c1ccccc1 (stereo not drawn)	i
CCN(CC)C(CNS(=O)(=O)c1cccc(C#N)c1)c1ccsc1 (stereo not drawn)	i
SMILES	KDM5B inh
Cc1c(-c2ccccc2)oc2c(C(=O)OCC(=O)OC(C)(C)C)cccc2c1=O	i
CCC(C)NC(=O)c1cccc(N(C)C)c1 (stereo not drawn)	i
Cc1ccc(NC(=O)Cc2nc(-c3c(N)n(CC(C)C)c(=O)n(C)c3=O)cs2)cc1	i
CN1CCCCC(CC(=O)Nc2ccc(F)c(F)c2)C1=O (stereo not drawn)	i
Cc1ccccc1-c1cc2c(nc1-c1ccccc1)nc(C(=O)NCCN(C)C)n2C	i
COCCCNC(=O)c1ccc2c(c1)CC(=O)N2Cc1ccccc1	i
